About 14,000 (4.5%) of roughly 310,000 compounds showed an effect of 50% or more. The effect is printed as a negative number. What follows is part of a selection rich in strong results, with near analogues and random picks from the rest.
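Note: peak tail current of the secondary pulse compared with the same well before compound.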

The target in this assay is human ether-à-go-go-related gene (hERG) potassium channel (human, UniProt Q12809). Kind of assay: primary screen, population patch clamp on CHO cells stably expressing hERG; higher = less effect of the substance.
Chain of human ether-à-go-go-related gene (hERG) potassium channel (Q12809 whole entry, looked up): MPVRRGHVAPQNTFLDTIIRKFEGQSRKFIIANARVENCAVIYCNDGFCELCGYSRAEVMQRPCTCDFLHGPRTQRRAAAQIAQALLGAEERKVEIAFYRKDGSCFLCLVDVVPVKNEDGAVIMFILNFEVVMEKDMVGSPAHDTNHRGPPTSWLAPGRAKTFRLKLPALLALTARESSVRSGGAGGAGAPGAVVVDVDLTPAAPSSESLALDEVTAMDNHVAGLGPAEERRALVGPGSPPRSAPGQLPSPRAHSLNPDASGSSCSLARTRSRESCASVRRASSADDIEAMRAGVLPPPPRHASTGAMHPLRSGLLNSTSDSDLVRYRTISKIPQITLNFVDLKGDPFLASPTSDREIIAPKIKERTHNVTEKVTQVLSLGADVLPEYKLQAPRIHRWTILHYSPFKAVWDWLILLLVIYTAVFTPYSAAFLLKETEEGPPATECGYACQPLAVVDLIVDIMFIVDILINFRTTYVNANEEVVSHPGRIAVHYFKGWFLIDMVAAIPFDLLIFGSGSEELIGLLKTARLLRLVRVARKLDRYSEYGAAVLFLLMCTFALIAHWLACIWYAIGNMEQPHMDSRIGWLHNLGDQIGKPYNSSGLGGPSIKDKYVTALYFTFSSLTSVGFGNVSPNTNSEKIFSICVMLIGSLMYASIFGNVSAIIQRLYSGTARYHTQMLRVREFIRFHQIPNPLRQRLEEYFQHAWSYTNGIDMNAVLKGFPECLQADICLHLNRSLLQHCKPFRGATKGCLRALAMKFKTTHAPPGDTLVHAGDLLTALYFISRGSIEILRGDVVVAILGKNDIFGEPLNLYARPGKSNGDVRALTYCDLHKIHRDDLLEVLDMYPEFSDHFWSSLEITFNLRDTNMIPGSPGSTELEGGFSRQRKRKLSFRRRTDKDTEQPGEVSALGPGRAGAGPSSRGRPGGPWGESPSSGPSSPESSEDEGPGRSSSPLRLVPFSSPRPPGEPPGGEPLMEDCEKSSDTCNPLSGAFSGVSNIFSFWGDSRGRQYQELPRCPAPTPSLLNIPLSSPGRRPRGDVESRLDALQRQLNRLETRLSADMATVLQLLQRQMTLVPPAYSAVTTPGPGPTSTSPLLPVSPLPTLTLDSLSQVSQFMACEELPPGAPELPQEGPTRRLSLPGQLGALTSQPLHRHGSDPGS
Turning to `CC1=C(C(=O)N(C)C)C(c2ccccc2OC(F)F)NC(=O)N1` (stereo not shown), the “hERG current change (%, negative = inhibition) at 10uM” value is 3.49%.
With `COc1ccc(CN2CCNC(=O)C2CC(=O)NCCCn2nnc3ccccc32)cc1C` (stereo not shown) the figure was -2.87%; with `O=c1[nH]c(=S)n(-c2ccc(Cl)cc2)c(O)c1/C=N/N1CCOCC1`, -6.08%; with `OCC1(Cc2ccc(Cl)cc2)CCN(CC2CC=CCC2)CC1` (stereo not shown), -76.7%.
With `C1CCCCCC2(CCCCC1)OCC(CN1CCOCC1)O2` (stereo not shown) the figure was -20.5%; with `CSc1ccc(CN2CCc3c([nH]c4ccccc34)C2)cc1`, -52.7%; with `CCOc1cc(C(=O)OCC(=O)Nc2cc(C)on2)cc(OCC)c1OCC`, 2.29%.
Consider `Cc1nc2ccccc2c(=O)n1/N=C/c1ccc([N+](=O)[O-])o1`, for which the “hERG current change (%, negative = inhibition) at 10uM” value was -53.3%.
With `Cc1cc2cc(CCNC(=O)C(C)C)c(=O)[nH]c2cc1C` the figure was 2.03%; with `CCc1ccc(CN(C)Cc2nc(Cc3cccc(C(F)(F)F)c3)no2)nc1`, -28.1%.
With `COc1ccc(NC(=O)C2=C(C)Nc3ncnn3C2c2ccccc2C(F)(F)F)c(OC)c1` (stereo not shown), the “hERG current change (%, negative = inhibition) at 10uM” value is on record as 2.77%.
With `Nc1sc(-c2ccccc2)cc1C(=O)N/N=C/c1ccc(Cl)cc1` the figure was 18.1%; with `Cc1ccc(NC(=O)CCN2CCN(C/C=C/c3ccccc3)CC2)cc1.Cl`, -90.9%.
On to `O=S(N1CCCCC1)C12CC3CC(CC(C3)C1)C2` (stereo not shown), for which the “hERG current change (%, negative = inhibition) at 10uM” value is -6.95%.
`CN1CC(C(=O)c2ccc(Cl)cc2)C(c2ccc(Cl)cc2Cl)C1` (stereo not shown): the “hERG current change (%, negative = inhibition) at 10uM” value is recorded as -49.2%.
As for `O=C(Cn1cc([N+](=O)[O-])cn1)N1CCN(c2ccccc2)CC1`, the figure is 7.25%; as for `COc1ccc(-c2nc3n(n2)C(c2ccncc2)C(C(N)=O)=C(C)N3)cc1` (stereo not shown), 0.391%.
As for `Cc1oc(C(C)(C)C)cc1C(N)=O`, the “hERG current change (%, negative = inhibition) at 10uM” value was 12.7%.
Regarding `COc1cc(OC)c(NC2=NCCCCC2)cc1Cl`, the “hERG current change (%, negative = inhibition) at 10uM” value is -0.664%.
With `O=S(=O)(NCCc1ccncc1)c1ccccc1` the figure was 4.04%.
Take `OC(COc1ccc(-c2ccccc2)cc1)CN1CCOCC1` (stereo not shown): the “hERG current change (%, negative = inhibition) at 10uM” value amounted to -19.7%.
In the case of `COc1cc(/C=C/C(=O)OCC(=O)Nc2ccc(C)cc2[N+](=O)[O-])ccc1O`, the “hERG current change (%, negative = inhibition) at 10uM” value is -20.5%.
With `C/C=C/c1ccc(OCCCCN(C)Cc2ccccc2)c(OC)c1.O=C(O)C(=O)O`, the “hERG current change (%, negative = inhibition) at 10uM” value is -79.4%.
Turning to `COc1ccc(NC(=O)C(CC(=O)O)Cc2ccc(Cl)cc2)cc1` (stereo not shown), the “hERG current change (%, negative = inhibition) at 10uM” value amounted to 11.9%.
For `O=C(NCCN1CCCC1)C1(S(=O)(=O)c2ccc(Cl)cc2)CC1`, the “hERG current change (%, negative = inhibition) at 10uM” value is 11.7%.
`CCN1CCN(CCCNC(=O)c2ccc3c(c2)NC(=O)/C(=C\c2cccc(C)c2)S3)CC1`: the “hERG current change (%, negative = inhibition) at 10uM” value was -38.6%.
In the case of `O=C(c1ccco1)N1CCN(C(=O)c2ccccc2[N+](=O)[O-])CC1`, the “hERG current change (%, negative = inhibition) at 10uM” value is 22.4%.
As to `Cc1ccc(-n2nc3c(=O)n(CC(=O)NC(C)CCc4ccccc4)nc(C)c3c2C)cc1` (stereo not shown), the “hERG current change (%, negative = inhibition) at 10uM” value was 6.77%.
As for `O=[N+]([O-])c1ccc(NC(=S)N2CCN(c3ccc(F)cc3)CC2)cc1`, the figure is 3.73%; as for `COc1ccccc1-c1nnc(SCC(=O)NCc2ccco2)n1N`, 17.2%; as for `OCCC1CN(Cc2cccn2-c2ccccn2)CCN1C1CCCC1` (stereo not shown), -18.9%.
As for `O=C(Nc1ccc(Br)cc1)C1CCN(C(=O)c2ccc(F)cc2)CC1`, the figure is -61.9%; as for `Cc1cc(S(=O)(=O)Nc2ccc(C(=O)NCC(c3ccco3)N3CCCC3)cc2)ccc1F` (stereo not shown), -50.6%.
With `Cc1ccc(N(CC(=O)N2CCOCC2)S(=O)(=O)c2ccccc2)cc1` the figure was -2.35%; with `Cc1onc(-c2c(F)cccc2Cl)c1C(=O)N1CCCc2ccccc21`, -21.5%.
For `C[C@]12CC[C@@H]3c4ccc(O)cc4CC[C@H]3[C@@H]1CC[C@@H]2OC(=O)CCC1CCCC1`, the “hERG current change (%, negative = inhibition) at 10uM” value stood at 14%.
Consider `Cc1c(NC(=O)/C(C#N)=C/c2ccc(-c3ccc(Cl)cc3)o2)c(=O)n(-c2ccccc2)n1C`, for which the “hERG current change (%, negative = inhibition) at 10uM” value is -41.5%.
As for `COc1cc(C(=O)NNC(=O)CSc2nnc3ccccn23)cc(OC)c1OC`, the “hERG current change (%, negative = inhibition) at 10uM” value was 15.4%.
As for `CCOc1ccc(OCC(=O)Nc2ccc(OC)cc2[N+](=O)[O-])cc1`, the figure is 3.3%.
As for `CC1CCC2(CC1)NC(=O)N(NC(=O)c1cccs1)C2=O` (stereo not shown), the figure is 9.08%; as for `Cc1cc(Cl)c(OCCCn2cncn2)c(Br)c1`, -14.1%; as for `COc1ccc(C(=O)C2CCCN(C(=O)Cc3c(C)noc3C)C2)cc1OC` (stereo not shown), -3.81%.
Regarding `CC1=C(C(=O)N2CCN(C(=O)c3ccco3)CC2)C2(CCC(C)CC2)OC1=O` (stereo not shown), the “hERG current change (%, negative = inhibition) at 10uM” value is reported as -63.8%.
